# Experimental data as given in the supplement of paper PMC4466140.
# Key:
# Assay in all cases: SPOT peptide array binding signal intensity (averaged, normalized) (arbitrary units (background-subtracted, floor 0; scale differs between SH3 domains)); higher = stronger binding of the SH3 domain to the peptide
# [1] = target: AgAbp1
# Method in brief: (§1)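 SH3 domains from four yeast species were expressed as GST fusions in E. coli BL21(DE3) and purified on glutathione Sepharose. Each was incubated at 10 μg/ml overnight at 4°C in TBS-based blocking buffer on cellulose membranes bearing synthetic 15-mer peptides, in which serines replaced cysteines. Bound protein was detected with anti-GST antibody, an HRP anti-mouse secondary and luminol, then imaged and quantified with Genespotter. The binding signal is the normalized, background-subtracted spot intensity averaged over replicates, in arbitrary units that are not the same from one domain to another.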
# [2] = target: AgBbc1
# Method in brief: as §1
# [3] = target: AgBem1-D1
# Method in brief: as §1
# [4] = target: AgBzz1-D1
# Method in brief: as §1
# [5] = target: AgBzz1-D2
# Method in brief: as §1
# [6] = target: AgCyk3
# Method in brief: as §1
# [7] = target: AgFus1
# Method in brief: as §1
# [8] = target: AgHof1
# Method in brief: as §1
# [9] = target: AgHse1
# Method in brief: as §1
# [10] = target: AgLsb1
# Method in brief: as §1
# [11] = target: AgLsb4
# Method in brief: as §1
# [12] = target: AgMyo5
# Method in brief: as §1
# [13] = target: AgNbp2
# Method in brief: as §1
# [14] = target: AgRvs167
# Method in brief: as §1
# [15] = target: AgSho1
# Method in brief: as §1
# [16] = target: AgSla1-D1-D2
# Method in brief: as §1
# [17] = target: AgSla1-D3
# Method in brief: as §1
# [18] = target: CaAbp1-D1
# Method in brief: as §1
# [19] = target: CaAbp1-D2
# Method in brief: as §1
# [20] = target: CaBbc1
# Method in brief: as §1
# [21] = target: CaBem1-D1
# Method in brief: as §1
# [22] = target: CaBzz1-D1
# Method in brief: as §1
# [23] = target: CaBzz1-D2
# Method in brief: as §1
# [24] = target: CaCyk3
# Method in brief: as §1
# [25] = target: CaFus1
# Method in brief: as §1
# [26] = target: CaHof1
# Method in brief: as §1
# [27] = target: CaHse1
# Method in brief: as §1
# [28] = target: CaLsb1
# Method in brief: as §1
# [29] = target: CaLsb4
# Method in brief: as §1
# [30] = target: CaMyo5
# Method in brief: as §1
# [31] = target: CaNbp2
# Method in brief: as §1
# [32] = target: CaRvs167
# Method in brief: as §1
# [33] = target: CaRvs167-3
# Method in brief: as §1
# [34] = target: CaSho1
# Method in brief: as §1
# [35] = target: CaSla1-D1-D2
# Method in brief: as §1
# [36] = target: CaSla1-D3
# Method in brief: as §1
# [37] = target: ScAbp1
# Method in brief: as §1
# [38] = target: ScBbc1
# Method in brief: as §1
# [39] = target: ScBem1-D1
# Method in brief: as §1
# [40] = target: ScBzz1-D1
# Method in brief: as §1
# [41] = target: ScBzz1-D2
# Method in brief: as §1
# [42] = target: ScCyk3
# Method in brief: as §1
# [43] = target: ScFus1
# Method in brief: as §1
# [44] = target: ScHof1
# Method in brief: as §1
# [45] = target: ScHse1
# Method in brief: as §1
# [46] = target: ScLsb1
# Method in brief: as §1
# [47] = target: ScLsb2
# Method in brief: as §1
# [48] = target: ScLsb3
# Method in brief: as §1
# [49] = target: ScLsb4
# Method in brief: as §1
# [50] = target: ScMyo3
# Method in brief: as §1
# [51] = target: ScMyo5
# Method in brief: as §1
# [52] = target: ScNbp2
# Method in brief: as §1
# [53] = target: ScPex13
# Method in brief: as §1
# [54] = target: ScRvs167
# Method in brief: as §1
# [55] = target: ScSho1
# Method in brief: as §1
# [56] = target: ScSla1-D1-D2
# Method in brief: as §1
# [57] = target: ScSla1-D3
# Method in brief: as §1
# [58] = target: SpAbp1-D1
# Method in brief: as §1
# [59] = target: SpBbc1
# Method in brief: as §1
# [60] = target: SpBzz1-D1
# Method in brief: as §1
# [61] = target: SpBzz1-D2
# Method in brief: as §1
# [62] = target: SpCyk3
# Method in brief: as §1
# [63] = target: SpHof1
# Method in brief: as §1
# [64] = target: SpHof1-2
# Method in brief: as §1
# [65] = target: SpHof1-3
# Method in brief: as §1
# [66] = target: SpHse1
# Method in brief: as §1
# [67] = target: SpLsb1
# Method in brief: as §1
# [68] = target: SpLsb4
# Method in brief: as §1
# [69] = target: SpMyo1
# Method in brief: as §1
# [70] = target: SpNbp2
# Method in brief: as §1
# [71] = target: SpPex13
# Method in brief: as §1
# [72] = target: SpRvs167
# Method in brief: as §1
# [73] = target: SpSla1-D1-D2
# Method in brief: as §1
# [74] = target: SpSla1-D3
# Method in brief: as §1
binder,measurement,setting,value
RTIRKLPLMSLSEYF,SPOT peptide array binding signal intensity,[1],7.5
same,SPOT peptide array binding signal intensity,[2],14.5
same,SPOT peptide array binding signal intensity,[3],106
same,SPOT peptide array binding signal intensity,[4],8
same,SPOT peptide array binding signal intensity,[5],21
same,SPOT peptide array binding signal intensity,[6],0.5
same,SPOT peptide array binding signal intensity,[7],345
same,SPOT peptide array binding signal intensity,[8],34.5
same,SPOT peptide array binding signal intensity,[9],356
same,SPOT peptide array binding signal intensity,[10],≤ 0
same,SPOT peptide array binding signal intensity,[11],61.5
same,SPOT peptide array binding signal intensity,[12],0.25
same,SPOT peptide array binding signal intensity,[13],379
same,SPOT peptide array binding signal intensity,[14],3
same,SPOT peptide array binding signal intensity,[15],122
same,SPOT peptide array binding signal intensity,[16],46
same,SPOT peptide array binding signal intensity,[17],8
same,SPOT peptide array binding signal intensity,[18],285
same,SPOT peptide array binding signal intensity,[19],123
same,SPOT peptide array binding signal intensity,[20],42.5
same,SPOT peptide array binding signal intensity,[21],66.5
same,SPOT peptide array binding signal intensity,[22],82.5
same,SPOT peptide array binding signal intensity,[23],63.5
same,SPOT peptide array binding signal intensity,[24],59
same,SPOT peptide array binding signal intensity,[25],942
same,SPOT peptide array binding signal intensity,[26],≤ 0
same,SPOT peptide array binding signal intensity,[27],121
same,SPOT peptide array binding signal intensity,[28],4.5
same,SPOT peptide array binding signal intensity,[29],282
same,SPOT peptide array binding signal intensity,[30],6
same,SPOT peptide array binding signal intensity,[31],571
same,SPOT peptide array binding signal intensity,[32],42.5
same,SPOT peptide array binding signal intensity,[33],4.75
same,SPOT peptide array binding signal intensity,[34],668
same,SPOT peptide array binding signal intensity,[35],152
same,SPOT peptide array binding signal intensity,[36],98.2
same,SPOT peptide array binding signal intensity,[37],23
same,SPOT peptide array binding signal intensity,[38],5.25
same,SPOT peptide array binding signal intensity,[39],48
same,SPOT peptide array binding signal intensity,[40],15
same,SPOT peptide array binding signal intensity,[41],21
same,SPOT peptide array binding signal intensity,[42],28.5
same,SPOT peptide array binding signal intensity,[43],328
same,SPOT peptide array binding signal intensity,[44],3
same,SPOT peptide array binding signal intensity,[45],1080
same,SPOT peptide array binding signal intensity,[46],2
same,SPOT peptide array binding signal intensity,[47],≤ 0
same,SPOT peptide array binding signal intensity,[48],639
same,SPOT peptide array binding signal intensity,[49],92
same,SPOT peptide array binding signal intensity,[50],2.5
same,SPOT peptide array binding signal intensity,[51],4.5
same,SPOT peptide array binding signal intensity,[52],556
same,SPOT peptide array binding signal intensity,[53],54.2
same,SPOT peptide array binding signal intensity,[54],71.7
same,SPOT peptide array binding signal intensity,[55],1040
same,SPOT peptide array binding signal intensity,[56],290
same,SPOT peptide array binding signal intensity,[57],58.2
same,SPOT peptide array binding signal intensity,[58],85.5
same,SPOT peptide array binding signal intensity,[59],1
same,SPOT peptide array binding signal intensity,[60],109
same,SPOT peptide array binding signal intensity,[61],1
same,SPOT peptide array binding signal intensity,[62],8.5
same,SPOT peptide array binding signal intensity,[63],239
same,SPOT peptide array binding signal intensity,[64],18
same,SPOT peptide array binding signal intensity,[65],327
same,SPOT peptide array binding signal intensity,[66],458
same,SPOT peptide array binding signal intensity,[67],3.5
same,SPOT peptide array binding signal intensity,[68],816
same,SPOT peptide array binding signal intensity,[69],7
same,SPOT peptide array binding signal intensity,[70],484
same,SPOT peptide array binding signal intensity,[71],26
same,SPOT peptide array binding signal intensity,[72],20
same,SPOT peptide array binding signal intensity,[73],≤ 0
same,SPOT peptide array binding signal intensity,[74],19
VNIPSPSSSPPPIPK,SPOT peptide array binding signal intensity,[61],≤ 0
same,SPOT peptide array binding signal intensity,[62],1
same,SPOT peptide array binding signal intensity,[63],≤ 0
same,SPOT peptide array binding signal intensity,[64],≤ 0
same,SPOT peptide array binding signal intensity,[65],≤ 0
same,SPOT peptide array binding signal intensity,[66],43
same,SPOT peptide array binding signal intensity,[67],≤ 0
same,SPOT peptide array binding signal intensity,[68],≤ 0
same,SPOT peptide array binding signal intensity,[69],1720
same,SPOT peptide array binding signal intensity,[70],≤ 0
same,SPOT peptide array binding signal intensity,[71],1.5
same,SPOT peptide array binding signal intensity,[72],≤ 0
same,SPOT peptide array binding signal intensity,[73],2
same,SPOT peptide array binding signal intensity,[74],2
